Several values for one entry are separate records, joined by “and”; a condition that tells them apart may be missing. Equal entries are not always repeated. Among all 5,500 compounds or so, about 2,000 (36%) were called active. Inconclusive results (about 18%) are left out. No stated cut-off is given here; in the data, active means normalized growth mostly below about 0.91 (no sharp cut-off); inconclusive means no clear call, values can overlap the other calls; inactive means mostly above about 0.92. The list shows a part of the results.
Experiment: chemical genetic growth profiling, strain panel (AID 1159580);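 further: tested at 20 µM; growth read once vehicle control cultures reached saturation at 30 °C; 1 = growth at the plate median or of vehicle wells; lower values mean less growth of the strain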
Conditions: S. cerevisiae deletion strains, growth OD

Measured: normalized growth

C#C[C@]1(O)CCC2C3CCC4=CC(=O)CC[C@@H]4C3CC[C@@]21C (some centres undefined)
inactive: locus YAL021C, strain ccr4, hits give low values 0.973 | locus YAL026C, strain drs2, hits give low values 0.967 | locus YAL030W, strain snc1, hits give low values 0.987 | locus YBL061C, strain skt5, hits give low values 0.989 | locus YBR009C, strain hhf1, hits give low values 0.985 | locus YBR021W, strain FUR4, hits give low values 0.978 | locus YBR023C, strain chs3, hits give low values 0.987 | locus YBR171W, strain sec66, hits give low values 0.969 | locus YBR229C, strain ROT2, hits give low values 0.997 | locus YBR231C, strain swc5, hits give low values 1 | locus YBR279W, strain paf1, hits give low values 0.994 | locus YCL011C, strain gbp2, hits give low values 0.984 | locus YCL016C, strain dcc1, hits give low values 1 | locus YCL029C, strain bik1, hits give low values 0.984 | locus YCL061C, strain MRC1, hits give low values 0.977 | locus YCL069W, strain vba3, hits give low values 0.968 | locus YCR088W, strain abp1, hits give low values 0.982 | locus YDL005C, strain med2, hits give low values 0.962 | locus YDL035C, strain GPR1, hits give low values 0.98 | locus YDL040C, strain nat1, hits give low values 0.984 | locus YDL074C, strain BRE1, hits give low values 0.988 | locus YDL101C, strain DUN1, hits give low values 0.995 | locus YDL134C, strain PPH21, hits give low values 0.975 | locus YDL185W, strain tfp1, hits give low values 0.98 | locus YDL192W, strain arf1, hits give low values 0.978 | locus YDR001C, strain nth1, hits give low values 0.981 | locus YDR069C, strain doa4, hits give low values 0.972 | locus YDR101C, strain arx1, hits give low values 0.97 | locus YDR137W, strain rgp1, hits give low values 0.892 | locus YDR150W, strain NUM1, hits give low values 1.01 | locus YDR159W, strain sac3, hits give low values 0.981 | locus YDR162C, strain NBP2, hits give low values 0.932 | locus YDR195W, strain ref2 1.01 | locus YDR297W, strain sur2, hits give low values 0.993 | locus YDR318W, strain mcm21, hits give low values 0.974 | locus YDR334W, strain swr1, hits give low values 0.977 | locus YDR335W, strain msn5, hits give low values 0.98 | locus YDR388W, hits give low values 0.975 | locus YDR392W, strain spt3, hits give low values 0.801 | locus YDR502C, strain sam2, hits give low values 0.957 | locus YEL003W, strain gim4, hits give low values 0.97 | locus YEL037C, strain rad23, hits give low values 0.966 | locus YEL061C, strain CIN8 (second series), hits give low values 0.967 | locus YEL061C, strain CIN8, hits give low values 0.995 | locus YER015W, strain faa2, hits give low values 0.974 | locus YER016W, strain bim1, hits give low values 0.98 | locus YER110C, hits give low values 0.982 | locus YER111C, strain swi4, hits give low values 0.988 | locus YER155C, strain BEM2 (second series), hits give low values 0.981 | locus YER155C, strain BEM2, hits give low values 0.999 | locus YER167W, strain BCK2, hits give low values 0.991 | locus YFR010W, strain ubp6, hits give low values 0.979 | locus YGL078C, strain dbp3, hits give low values 0.979 | locus YGL086W, strain mad1, hits give low values 0.991 | locus YGL167C, strain pmr1, hits give low values 0.972 | locus YGL173C, strain kem1, hits give low values 0.969 | locus YGL227W, strain vid30, hits give low values 0.984 | locus YGL240W, strain doc1, hits give low values 0.988 | locus YGL248W, strain PDE1, hits give low values 0.998 | locus YGL253W, strain hxk2, hits give low values 0.982 | locus YGR135W, strain pre9, hits give low values 0.986 | locus YGR229C, strain SMI1, hits give low values 0.948 | locus YGR252W, strain gcn5, hits give low values 0.978 | locus YHR013C, strain ard1, hits give low values 0.993 | locus YHR027C, strain rpn1, hits give low values 0.981 | locus YHR030C, strain SLT2, hits give low values 1 and 0.925 | locus YHR079C, strain IRE1 (second series), hits give low values 0.983 | locus YHR079C, strain IRE1, hits give low values 0.95 | locus YHR094C, strain hxt1, hits give low values 0.981 | locus YHR129C, strain ARP1, hits give low values 1.01 | locus YHR142W, strain chs7, hits give low values 0.952 | locus YHR200W, strain rpn10, hits give low values 0.986 | locus YIL066C, strain RNR3, hits give low values 0.99 | locus YIL073C, strain SPO22, hits give low values 0.9 | locus YIL125W, strain kgd1, hits give low values 0.986 | locus YIR030C, strain dcg1, hits give low values 0.984 | locus YJL092W, strain hpr5, hits give low values 0.976 | locus YJL095W, strain BCK1 (second series), hits give low values 0.99 | locus YJL095W, strain BCK1, hits give low values 0.932 and 0.954 | locus YJL115W, strain asf1, hits give low values 0.975 | locus YJL129C, strain trk1, hits give low values 0.919 | locus YJL134W, strain LCB3, hits give low values 0.995 | locus YJL154C, strain vps35, hits give low values 0.965 | locus YJL164C, strain tpk1, hits give low values 0.976 | locus YJL166W, strain qcr8, hits give low values 0.992 | locus YJL168C, strain set2, hits give low values 0.984 | locus YJL187C, strain SWE1 (second series), hits give low values 0.991 | locus YJL187C, strain SWE1, hits give low values 0.983 | locus YJR043C, strain POL32, hits give low values 1.01

Reference: PubChem BioAssay AID1159580 (chemical genetic matrix, 2015)
